Fluorescence intensity data for 62 molecules are collected here from PubChem BioAssay AID624483 (NMMLSC, 2012).

SMILES strings stand for the structures. Screen size: about 360,000 compounds; about 11,000 (3.1%) were called active. Not shown: some 2% with an inconclusive outcome. For the sample, actives were picked, then their nearest neighbours and some compounds at random. A number with no mark means an inactive call. No stated cut-off is given here; in the data, active means fluorescence intensity above about 16000; inconclusive means no clear call, values can overlap the other calls; inactive means below that.

This test in a line: compound fluorescence in toxin protease inhibitor counterscreen, primary screen, artefact control for toxin protease inhibitor project, biochemical, multiplex microsphere, HTS (AID 624483). Conditions: compound autofluorescence counterscreen, microsphere flow cytometry; stronger effect = higher value. Background: Counterscreens check selectivity or assay interference.
On to `O=C(c1cc2ccccc2s1)N1CCN(c2ccccn2)CC1`, for which the fluorescence intensity is 5840. Turning to `COC(=O)C1=C(N)Oc2c(oc(CO)cc2=O)C1c1c(F)cccc1Cl` (configuration not stated), the fluorescence intensity was 3610. In the case of `Cc1noc(C)c1C(=O)OCC(=O)N1CCN(S(=O)(=O)c2ccc3ccccc3c2)CC1`, the fluorescence intensity is 4540.

Consider `CSCCC(NS(=O)(=O)c1ccc2c(c1)oc(=O)n2C)C(=O)NCc1ccccc1` (configuration not stated), for which the fluorescence intensity was 4490. In the case of `CCOc1cc2[nH]c(=S)n(Cc3ccc(C(=O)N4CCN(C)CC4)cc3)c(=O)c2cc1OCC` it was 5670. For `CCOc1ccc(NC(=O)CN(C)C(=O)CCSc2ccc(F)cc2)cc1OCC`, the fluorescence intensity was 3520.

As to `COc1c(O)ccc2c1CN1CCc3cc4c(cc3C1C2)OCO4` (configuration not stated), the fluorescence intensity was 4960. For the molecule `CCOc1ccc(-c2n[nH]c(=S)n2/N=C/c2cc3c(cc2[N+](=O)[O-])OCO3)cc1`, the fluorescence intensity was 7340. With `O=C(Cc1ccc(Br)cc1)NCCN1CCOCC1`, the fluorescence intensity is 4390. In the case of `O=C(Cc1coc2ccc3ccccc3c12)NCc1cccs1`, the fluorescence intensity was 1980. In the case of `CC(=O)Nc1cnc(-c2ccc(O)cc2C)cn1`, the fluorescence intensity was 3960. In the case of `CC1(Cc2ccccc2C#N)C(=O)Nc2ccc(-c3ccc4[nH]ccc4c3)cc21` (configuration not stated) it was 3220; in that of `COC(=O)c1ccc(CSc2nc3cc(Cl)ccc3o2)cc1`, 22300 (active); in that of `COc1ccc(C(N)c2csc(NC(=O)Nc3cccc(C(F)(F)F)c3)n2)cc1` (configuration not stated), 3490. With `CC(OC(=O)c1ccccc1OCc1ccc(Cl)cc1)C(N)=O` (configuration not stated), the fluorescence intensity was 4810. Regarding `CC(C)(C)NS(=O)(=O)c1ccc(NC(=O)C2CCCO2)cc1` (configuration not stated), the fluorescence intensity was 3950. With `Cc1ccccc1CCN(CC(=O)NC1CCCCC1)C(=O)c1csnn1`, the fluorescence intensity is 4280.

For the molecule `COC(=O)c1ccc(OC(=O)c2cnccn2)cc1`, the fluorescence intensity was 4650.

Regarding `FC(F)(F)Oc1ccccc1C(c1nnnn1C1CCCCC1)N1CCN(C/C=C/c2ccccc2)CC1` (configuration not stated), the fluorescence intensity is 4590.

As for `Cc1cccc(-n2ncc(Cl)c(Cl)c2=O)c1`, the fluorescence intensity was 3990. For the molecule `O=C(NCCCN1CCOCC1)c1cc(-c2cccc(O)c2)on1`, the fluorescence intensity is 2910. As to `CC(C)(CCl)C(=O)Nc1ccc(Sc2ccc(F)cc2)cc1`, the fluorescence intensity is 20700 (active). For the molecule `O=C(CSc1nnc(Cc2ccccc2)n1-c1ccccc1)N1CCOCC1`, the fluorescence intensity is 16700 (active).

`CN1CCCN(S(=O)(=O)c2ccc3c(c2)OCCO3)CC1`: the fluorescence intensity was 22400 (active). For the molecule `Cc1nnc(SCC(=O)Nc2ccc(S(=O)(=O)Nc3ccc(Cl)nn3)cc2)s1`, the fluorescence intensity was 5340. Regarding `O=C(COc1ccc(Cl)cc1Cl)NCCCNC(=O)c1cnccn1`, the fluorescence intensity was 3160. Consider `CSc1nc(-c2ccco2)nn1C(=O)CCc1ccccc1`, for which the fluorescence intensity was 22700 (active). Under `CC(C)(C)C(=O)NC(NC(=S)Nc1ccc(S(N)(=O)=O)cc1)C(Cl)(Cl)Cl` (configuration not stated) stands 1960; under `COc1ccc(NC(=O)C(Br)C(C)C)cc1` (configuration not stated), 3200. As for `Cc1cccc(CN2CCN(C3CN(Cc4cn(Cc5cc(C)cc(C)c5)nn4)S(=O)(=O)C3)CC2)c1` (configuration not stated), the fluorescence intensity is 4640.

Turning to `CCOC(=O)c1cc(C)nc(S(C)(=O)=O)c1C#N`, the fluorescence intensity was 6150.

`O=C(Nc1ccc(N2CCOCC2)cc1)c1cccc(S(=O)(=O)N2CCOCC2)c1`: the fluorescence intensity was 2540.

Consider `Clc1ccc(C2=CSC3=Nc4cccc5cccc(c45)N23)cc1`, for which the fluorescence intensity is 21800 (active). With `O=C(O)CN(Cc1ccco1)S(=O)(=O)c1ccccc1`, the fluorescence intensity was 3010. In the case of `CNc1nnc(-c2ccco2)s1` it was 4180; in that of `CCOc1ccccc1N1C(=O)CC(Sc2nccc(C)n2)C1=O` (configuration not stated), 4180; in that of `CCCCCCCCOC1OC(CO)C(O)C(O)C1NC(C)=O` (configuration not stated), 4290.

`CN(Cc1ccccc1)C(=O)[C@@H]1CCCN1C(=O)[C@@H]1CCCN1C(=O)c1c(F)cccc1F`: the fluorescence intensity is 5720. For the molecule `CCC(C)(C)c1ccc(Oc2ccc(NC(=O)COC(=O)C3=COCCO3)cc2)cc1`, the fluorescence intensity was 21300 (active). In the case of `Cc1cc2oc3ccc(NCCC4CCCN4C)cc3c(=O)c2cc1C` (configuration not stated), the fluorescence intensity was 5120. With `O/N=C(\C[n+]1ccccc1)c1ccc(Br)cc1`, the fluorescence intensity is 3050.

Regarding `COC(=O)CCCCC1=CCC2C(=O)C=C(O)C2C1` (configuration not stated), the fluorescence intensity was 6010.

As to `COc1ccc(OC)c(CNC(=O)C2CCCN(c3nc4ccccc4o3)C2)c1` (configuration not stated), the fluorescence intensity is 15800. Take `CCn1c(CNc2ccc(OC)cc2)nnc1SCC(=O)c1ccc(OC)cc1`: the fluorescence intensity was 3090. As for `Cc1ccc(Cn2cc(CN3CC(N4CCN(C)CC4)CS3(=O)=O)nn2)cc1` (configuration not stated), the fluorescence intensity is 5630. For the molecule `CC(C)(C)NC(=O)NC(=O)COC(=O)Cc1c(F)cccc1Cl`, the fluorescence intensity was 4470. For `CCc1nc2c(OCCC3CCCCC3)cccn2c1N(C)C(=O)c1ccco1`, the fluorescence intensity was 3130. Turning to `COC(=O)Cc1cc(=O)oc2c(C)c(O)ccc12`, the fluorescence intensity was 19200 (active).

With `O=[N+]([O-])c1ccc(CN2CC(N3CCC(c4ccccc4)CC3)CS2(=O)=O)cc1` (configuration not stated), the fluorescence intensity is 4360.

`CCCCCCN1CCN(C2CN(Cc3cn(Cc4ccc(F)cc4)nn3)S(=O)(=O)C2)CC1` (configuration not stated): the fluorescence intensity is 6160.

In the case of `Cc1cccc(C)c1Cn1c(C)c(C(=O)NCc2cccc(Cl)c2)sc1=O`, the fluorescence intensity was 4280. In the case of `CCOC1=C2[C@H]([C@H]3C(=O)N(c4ccccc4)C(=O)[C@H]3C1)[C@@H](c1ccccc1)N(S(=O)(=O)c1ccc(C)cc1)[C@H]2c1ccccc1`, the fluorescence intensity is 5740. Take `C=C(C)Cn1c(N2CCN(CC)CC2)nc2c1c(=O)[nH]c(=O)n2C`: the fluorescence intensity is 4600. As to `CCc1nc2ccc(C(=O)NC3CCN(Cc4ccccc4)CC3)cn2c1N(CC)CCOC`, the fluorescence intensity was 3640. For `O=C(COC(=O)c1ccccc1NC(=O)c1ccco1)Nc1ccc2c(c1)OC(F)(F)O2`, the fluorescence intensity is 21800 (active).

`CCn1c(SCC(=O)NNC(=O)c2ccc(OC)cc2)nnc1C(C)C`: the fluorescence intensity is 6340. In the case of `COCCCn1cc(CN2CC(N(C)C)CS2(=O)=O)nn1` (configuration not stated) it was 4380. Consider `O=C(NCCO)c1cccc(-c2cccc3nccn23)c1`, for which the fluorescence intensity is 3960. As for `Cn1c(=O)c2c(nc(N3CCCCCC3)n2CC(O)COc2ccc(Cl)cc2)n(C)c1=O` (configuration not stated), the fluorescence intensity was 21800 (active).

Consider `CCOCC(=O)NCc1ccc2c(c1)cc(C)n2C`, for which the fluorescence intensity is 4110. As for `Cc1sc(NC(=S)NC(=O)c2cccs2)nc1-c1ccc(CC(C)C)cc1`, the fluorescence intensity is 19900 (active). Under `Cc1ccc(CNC(=O)CSc2nnc3c(n2)[nH]c2ccc(F)cc23)cc1` stands 5580.
